In PubChem BioAssay (NCI):
About 83,000 compounds went through this panel and 20% of them were active in at least one assay; those are over-represented in the sample as a whole.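 Results are percent growth after 48 hours of single-concentration exposure. 100 means growth as in untreated cells, lower positive values show inhibition; negative values down to -100 show cell death.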 Unmarked numbers belong to inactive results. Activity calls are given as the source filed them. The calls were made as follows: active = growth percent below 10; inactive = the rest.

Tests used:
Experiment in all cases: NCI-60 one-dose screen, 48 h (100 = growth as untreated, 0 = no growth, -100 = all killed)
Details in all cases: 10 µM unless noted
NCI-H23 lung = system: NCI-H23 lung
NCI-H226 lung = system: NCI-H226 lung
NCI-H322M lung = system: NCI-H322M lung
HOP-62 NSCLC = system: HOP-62 NSCLC
NCI-H460 lung = system: NCI-H460 lung
HOP-92 NSCLC = system: HOP-92 NSCLC
A549/ATCC NSCLC = system: A549/ATCC NSCLC
786-0 renal = system: 786-0 renal
COLO 205 colon = system: COLO 205 colon
DU-145 prostate = system: DU-145 prostate
K-562 leukemia = system: K-562 leukemia
MALME-3M melanoma = system: MALME-3M melanoma
MDA-MB-231 breast = system: MDA-MB-231 breast
RXF 393 renal = system: RXF 393 renal
SF-268 CNS = system: SF-268 CNS
SF-295 CNS = system: SF-295 CNS
SF-539 CNS = system: SF-539 CNS
UACC-257 melanoma = system: UACC-257 melanoma
M14 melanoma = system: M14 melanoma

Row | SMILES | growth (NCI-H23 lung) | growth (NCI-H226 lung) | growth (NCI-H322M lung) | growth (HOP-62 NSCLC) | growth (NCI-H460 lung) | growth (HOP-92 NSCLC) | growth (A549/ATCC NSCLC) | growth (786-0 renal) | growth (COLO 205 colon) | growth (DU-145 prostate) | growth (K-562 leukemia) | growth (MALME-3M melanoma) | growth (MDA-MB-231 breast) | growth (RXF 393 renal) | growth (SF-268 CNS) | growth (SF-295 CNS) | growth (SF-539 CNS) | growth (UACC-257 melanoma) | growth (M14 melanoma)
1 | CCCSc1nc(N)nc2nc[nH]c12 | 97.5% | 103% | 161% | 95.7% | 106% | 91.9% | 105% | 97.5% | 113% | 119% | 90.5% | 249% | 104% | 107% | 108% | 120% | 95.6% | 105% | 96%
2 | C[C@@H](NC(=O)[C@@H](CC(=O)N1CCC(N2CCCCC2)CC1)N1C(=O)[C@@H](N2C(=O)OC[C@@H]2c2ccccc2)[C@H]1/C=C/c1cccc(Cl)c1)c1ccccc1 | 87.8% | 89.8% | 82.1% | 87.6% | 13.3% | 58.3% | 63.9% | 65% | -54.6% (active) | 88.1% | -8.32% (active) | -33.7% (active) | 33.2% | 60.5% | 67.9% | 82% | 75.7% | 57.2% | -46.6% (active)
3 | Cc1ccc(NCCN2CCCCC2)c2c(=O)c3ccccc3sc12 | 43.1% | 57.2% | 45.7% | 55.6% | 2.26% (active) | 29.5% | 20.2% | 30.7% | -41.8% (active) | 36.7% | 16.2% | 22.1% | 28.3% | -29.5% (active) | 45.7% | 39% | 32.3% | -43% (active) | -30% (active)
4 | Cc1ccc(S(=O)(=O)N/N=C2\CC3CCC2(C)C3(C)C)cc1 (configuration not stated) | 237% | 96.9% | 116% | 103% | 108% | 95.6% | 81.8% | 103% | 113% | 105% | 120% | 103% | 89% | 89.4% | 116% | 94% | 102% | 87.8% | 77.9%
5 | COc1ccc(-c2c(C)nn3c(NCCN4CCOCC4)cc(C)nc23)cc1OC | 102% | 94.2% | 102% | 95% | 103% | 108% | 96.6% | 94.7% | 111% | 106% | 97.8% | 96.8% | 86% | 83.6% | 101% | 82% | 81.9% | 99.9% | 96.3%
6 | Cc1ccc(-n2nc3n(/c2=N\C(=O)NS(=O)(=O)c2ccc(C)cc2)CCN3C2=NCCN2)cc1 | 106% | 95.3% | 105% | 93.4% | 106% | 104% | 95.4% | 99.4% | 115% | 108% | 109% | 106% | 99.7% | 123% | 103% | 102% | 95.1% | 98.1% | 101%
7 | COc1ccc(-c2ccc(NNC(=O)c3ccc(F)cc3)nn2)cc1OC | 83.7% | 70% | 72.2% | 57.6% | 93.2% | 8.49% (active) | 72.4% | 63.4% | 75.6% | 65.6% | 55% | 98.8% | 36.2% | 19.5% | 58.2% | 84.7% | 65.8% | 102% | 100%
8 | COc1ccc(N(c2nc(-c3ccc([N+](=O)[O-])cc3)cs2)C(C)C)cc1 | 65% | 76.3% | 83.1% | 84.8% | 84.1% | 74.3% | 85.3% | 88.4% | 108% | 86.1% | 55.1% | 94.6% | 73.9% | 102% | 83.5% | 89.8% | 88.7% | 80.5% | 89.9%
